# According to PubChem BioAssay (Tox21):
# “And” between values parts separate entries of the source, which are not always exact repeats. Equal entries are not always repeated. Inconclusive results are not listed. Entries that show only a call come without a potency. The source made the active and inactive calls. Calls come from the whole dose curve; as a rule, active = well fitted cell-killing curve with a large enough effect in the repeat runs; inconclusive = weak or mixed curves, or effect the other way; inactive = flat fitted curve, though single readings scatter.
# Test: cAMP Responsive Elements (CRE) small molecule antagonists, cell-based qHTS assay: qHTS cell viability counter screen (AID 2060913); note: nearly all actives have a fitted effect of over 40% in size
# Settings: CRE-bla HEK293T viability, CellTiter-Glo luminescence, 5 h; series mostly up to 92.4 µM
# Summary of the method: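 Steps: cells plated and held 18 hrs at 37 C/5% CO2; compounds and NKH477 (0.25 uM final) added; 3 hrs incubation; reporter substrate read; CellTiter-Glo added to measure cytotoxicity by luminescence.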
# Potency is the fitted concentration of half-maximal effect.
Structure (SMILES),Potency,"viability change, negative = cytotoxic"
O=C(O)CC(=O)O,inactive,
CC(C)CCCCCCOC(=O)c1ccc(C(=O)OCCCCCCC(C)C)c(C(=O)OCCCCCCC(C)C)c1,inactive,
CCOC(=O)C(F)(F)F,inactive,
O=CCc1ccccc1,inactive,
CN(C)c1ccncc1,inactive,
COc1ccc(C)cc1[N+](=O)[O-],inactive,
NC(=O)Nc1ccccc1,inactive,
NC1[C@H]2CN(c3nc4c(cc3F)c(=O)c(C(=O)O)cn4-c3ccc(F)cc3F)C[C@@H]12 (stereo not given in full),inactive,
NNS(=O)(=O)c1ccc(Oc2ccc(S(=O)(=O)NN)cc2)cc1,inactive,
OCCN1C[C@H](O)[C@@H](O)[C@H](O)[C@H]1CO,inactive,
CC(C)Cc1ccccc1,inactive,
CC(C)(C)C(=O)/C=C/c1ccc(Cl)cc1,inactive,
CCCCCCC(C)(C)C(=O)O,inactive,
O=C(O)Cc1cn(-c2ccccc2)nc1-c1ccc(Cl)cc1,inactive,
CC(C)NCC(O)c1ccc(NS(C)(=O)=O)cc1 (stereo not given),inactive,
CN(C)c1ccc(C(=N)c2ccc(N(C)C)cc2)cc1,inactive,
C=C(C)C(=O)OCCOCCOC(=O)C(=C)C,inactive,
CCOC(=O)C(C)(C)C,inactive,
Clc1ccc2n[nH]nc2c1,inactive,
COc1nc(C)nc(Cl)c1NC1=NCCN1,inactive,

Structure (SMILES),Potency,"viability change, negative = cytotoxic"
Nc1ccccn1,inactive,
Cc1cc(O)c(C(C)(C)C)cc1Sc1cc(C(C)(C)C)c(O)cc1C,21.6 µM (active),
CC(=O)OC1C2(C)CCC(C2)C1(C)C (stereo not given),inactive,
N[C@@H]1CONC1=O,inactive,
Oc1ccccc1F,inactive,
CCNc1ccccc1,inactive,
CCC(=O)/C=C/C1C(C)=CCCC1(C)C (stereo not given),inactive,
CC(=O)C1C(=O)C=C(C)OC1=O (stereo not given),inactive,
CCCCCCCCCCCC[N+](C)(C)Cc1ccccc1,60 µM (active) and 59.2 µM (active) and 13.3 µM (active),
COC(=O)c1ccc2cc(C(=O)OC)ccc2c1,,9.85% [at 18.9 µM] (inactive)
CC/C=C\CC/C=C/C(OCC)OCC,inactive,
COC(CC(C)CCCC(C)(C)O)OC (stereo not given),inactive,
CCCCCCC#CC(=O)OC,inactive,
O=C(NS(=O)(=O)/C=C/c1cccs1)c1ccc(F)cc1Br,inactive,
CCC(C(=O)NC(=O)NC(C)=O)c1ccccc1 (stereo not given),inactive,
O=C(Oc1ccccc1)c1ccc(O)cc1,inactive,
CCC(CC)(CC(=O)Nc1cccc(/C=C/c2nc(C3CCC3)cs2)c1)C(=O)O,inactive,
O=C1c2ccccc2C(=O)N1CCl,inactive,
O=C(O)CCCCCCCCC(=O)O,inactive,
C=Cc1cccc(C)c1,inactive,

# Test: cAMP Responsive Elements (CRE) small molecule agonists, cell-based qHTS assay: qHTS cell viability counter screen (AID 2060914);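 note: viability read after 3 h of compound exposure; nearly all actives have a fitted effect of over 50% in size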
# Settings: CRE-bla HEK293T viability, CellTiter-Glo luminescence, 5 h; series mostly up to 92.4 µM
# Summary of the method: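 HEK 293T CRE-bla; DMEM + 10% dialyzed FBS, 25 mM HEPES; 18 h pre-incubation; compound 3 h, 37 °C/5% CO2; CellTiter-Glo added after reporter read; luminescence after 30 min RT.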
Structure (SMILES),Potency,"activity change, negative = cytotoxicity"
O=C(O)CC(=O)O,inactive,
CC(C)CCCCCCOC(=O)c1ccc(C(=O)OCCCCCCC(C)C)c(C(=O)OCCCCCCC(C)C)c1,inactive,
CCOC(=O)C(F)(F)F,inactive,
O=CCc1ccccc1,inactive,
CN(C)c1ccncc1,inactive,
COc1ccc(C)cc1[N+](=O)[O-],inactive,
NC(=O)Nc1ccccc1,inactive,
NC1[C@H]2CN(c3nc4c(cc3F)c(=O)c(C(=O)O)cn4-c3ccc(F)cc3F)C[C@@H]12 (stereo not given in full),inactive,
NNS(=O)(=O)c1ccc(Oc2ccc(S(=O)(=O)NN)cc2)cc1,inactive,
OCCN1C[C@H](O)[C@@H](O)[C@H](O)[C@H]1CO,inactive,
CC(C)Cc1ccccc1,inactive,
CC(C)(C)C(=O)/C=C/c1ccc(Cl)cc1,inactive,
CCCCCCC(C)(C)C(=O)O,inactive,
O=C(O)Cc1cn(-c2ccccc2)nc1-c1ccc(Cl)cc1,inactive,
CC(C)NCC(O)c1ccc(NS(C)(=O)=O)cc1 (stereo not given),inactive,
CN(C)c1ccc(C(=N)c2ccc(N(C)C)cc2)cc1,inactive,
C=C(C)C(=O)OCCOCCOC(=O)C(=C)C,inactive,
CCOC(=O)C(C)(C)C,inactive,
Clc1ccc2n[nH]nc2c1,inactive,
COc1nc(C)nc(Cl)c1NC1=NCCN1,inactive,

Structure (SMILES),Potency,"activity change, negative = cytotoxicity"
Nc1ccccn1,inactive,
Cc1cc(O)c(C(C)(C)C)cc1Sc1cc(C(C)(C)C)c(O)cc1C,38.5 µM (active),
CC(=O)OC1C2(C)CCC(C2)C1(C)C (stereo not given),inactive,
N[C@@H]1CONC1=O,inactive,
Oc1ccccc1F,inactive,
CCNc1ccccc1,inactive,
CCC(=O)/C=C/C1C(C)=CCCC1(C)C (stereo not given),inactive,
CC(=O)C1C(=O)C=C(C)OC1=O (stereo not given),inactive,
CCCCCCCCCCCC[N+](C)(C)Cc1ccccc1,53.4 µM (active) and 37.4 µM (active) and 29.8 µM (active),
COC(=O)c1ccc2cc(C(=O)OC)ccc2c1,,-17.3% [at 18.9 µM] (inactive)
CC/C=C\CC/C=C/C(OCC)OCC,inactive,
COC(CC(C)CCCC(C)(C)O)OC (stereo not given),inactive,
CCCCCCC#CC(=O)OC,inactive,
O=C(NS(=O)(=O)/C=C/c1cccs1)c1ccc(F)cc1Br,inactive,
CCC(C(=O)NC(=O)NC(C)=O)c1ccccc1 (stereo not given),inactive,
O=C(Oc1ccccc1)c1ccc(O)cc1,inactive,
CCC(CC)(CC(=O)Nc1cccc(/C=C/c2nc(C3CCC3)cs2)c1)C(=O)O,inactive,
O=C1c2ccccc2C(=O)N1CCl,inactive,
O=C(O)CCCCCCCCC(=O)O,inactive,
C=Cc1cccc(C)c1,inactive,
